Screening results as filed in PubChem.
CtBP-E1A blk – inhibitors of CtBP/E1A interaction; 0.49% of 340,000 active; AlphaScreen GST-E1A/His-CtBP binding, 1536-well; stronger effect = lower value; AID 651724; activity change, % (test concentration not listed); in the data active = activity change below about -65%; inconclusive = mostly about -30% to -63%; note: % is set by controls: 0 for no effect and ±100 for the full control effect
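Protein mix (5X: 125 nM each GST-E1A, His-CtBP) was incubated with pinned compound 2 h at 37 deg C in dark, in 50 mM Tris pH 8.0 buffer with 300 mM NaCl. Glutathione donor and nickel acceptor beads followed; AlphaScreen signal read after 1 h.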
JMJD2A Tudor inh – JMJD2A Tudor domain (human) inhibition | Potency, µM (series often up to 114 µM), for inactives: top-dose activity change, negative = inhibition, usual class: inhibitors | O75164 | 4.4% of 390,000 active | AlphaScreen JMJD2A-Tudor / H3K4me3 peptide binding; note: potency is the fitted concentration of half-maximal effect; % is set by controls: 0 for no effect and ±100 for the full control effect; nearly all actives have a fitted effect of over 50% in size
Target sequence (O75164 whole entry, looked up, the tested form may be a part): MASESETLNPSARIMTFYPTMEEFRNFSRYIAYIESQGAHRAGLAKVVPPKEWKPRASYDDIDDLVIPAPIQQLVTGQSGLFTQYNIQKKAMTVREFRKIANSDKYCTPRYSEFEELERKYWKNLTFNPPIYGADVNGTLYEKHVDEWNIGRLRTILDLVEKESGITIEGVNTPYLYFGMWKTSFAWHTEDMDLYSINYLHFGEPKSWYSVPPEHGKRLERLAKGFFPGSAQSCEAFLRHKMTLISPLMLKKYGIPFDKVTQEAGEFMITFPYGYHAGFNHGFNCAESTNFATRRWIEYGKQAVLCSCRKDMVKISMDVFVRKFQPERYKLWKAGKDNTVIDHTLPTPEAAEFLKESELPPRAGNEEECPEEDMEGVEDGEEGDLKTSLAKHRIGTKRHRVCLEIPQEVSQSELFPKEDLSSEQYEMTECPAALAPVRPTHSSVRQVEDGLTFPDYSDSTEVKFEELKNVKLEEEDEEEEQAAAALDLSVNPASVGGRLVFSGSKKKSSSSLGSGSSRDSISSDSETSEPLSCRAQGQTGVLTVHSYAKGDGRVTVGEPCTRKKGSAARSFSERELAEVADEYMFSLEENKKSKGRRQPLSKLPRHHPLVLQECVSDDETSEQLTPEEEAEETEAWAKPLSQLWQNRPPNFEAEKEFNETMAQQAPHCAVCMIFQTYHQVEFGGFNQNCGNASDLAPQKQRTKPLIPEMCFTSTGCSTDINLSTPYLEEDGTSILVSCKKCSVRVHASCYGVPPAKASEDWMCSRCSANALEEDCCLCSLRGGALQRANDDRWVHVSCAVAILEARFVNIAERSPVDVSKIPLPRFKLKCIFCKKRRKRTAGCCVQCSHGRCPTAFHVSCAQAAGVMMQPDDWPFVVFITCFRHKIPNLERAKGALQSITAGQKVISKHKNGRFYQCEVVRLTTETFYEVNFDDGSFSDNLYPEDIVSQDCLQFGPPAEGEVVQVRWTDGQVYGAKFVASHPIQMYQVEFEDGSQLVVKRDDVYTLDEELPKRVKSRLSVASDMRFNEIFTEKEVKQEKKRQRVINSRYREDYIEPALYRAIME
HP1b chromo inh – HP1-beta chromodomain-methylated histone interaction inhibition. AlphaScreen HP1-beta / biotin-H3K9me3 peptide binding. 0.56% of 390,000 active. P83916. Potency, µM (titrated, usually from 114 µM), without a hit: top-dose activity change, negative = inhibition, usual class: inhibitors. AID 540317; note: potency is the fitted concentration of half-maximal effect; nearly all actives have a fitted effect of over 70% in size
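AlphaScreen: HP1-beta (50 nM) preformed 30 min with biotin-H3(1-18)K9me3 peptide (50 nM) in PBS pH 7.4, 0.01% Tween-20. Compound added for 30 min at RT, then streptavidin donor/nickel chelate acceptor beads (10 ug/mL) for 30 min.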
Six1-Eya2 inh – Six1/Eya2 interaction inhibition | Q15475+O00167 | AlphaScreen GST-Six1/His-Eya2 binding, biochemical; stronger effect = lower value | activity change, % (no concentration beside the values) | 0.56% of 360,000 active | AID 651725; in the data active = activity change below about -65%; inconclusive = mostly about -30% to -63%; note: % is set by controls: 0 for no effect and ±100 for the full control effect
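Homogeneous AlphaScreen proximity assay pairing GST-Six1 with His-tagged Eya2 (added as 5X mix: 250 nM and 500 nM) in 50 mM Tris pH 8.0, 300 mM NaCl, 1 mM TCEP. Glutathione donor and nickel acceptor beads; 1 h, 37 °C, dark.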
BAZ2B inh – blocks human BAZ2B; Q9UIF8; AlphaScreen BAZ2B-H3K14Ac peptide displacement; Potency, µM (highest dose often 114 µM), for the others: at the highest dose activity change, negative = inhibition, usual class: inhibitors; 4.4% of 360,000 active; AID 504333; note: potency is the fitted concentration of half-maximal effect; % is set by controls: 0 for no effect and ±100 for the full control effect; nearly all actives have a fitted effect of over 60% in size
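Multi-concentration screen (max 110 uM) measuring displacement of acetylated histone H3 peptide from BAZ2B by AlphaScreen, using 50 nM protein, 50 nM peptide and 10 ug/mL streptavidin donor plus Ni-chelate acceptor beads.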
G9a inh – blocks human histone lysine methyltransferase G9a | Q96KQ7 | G9a H3K9 monomethylation, AlphaScreen, 2 h | Potency, µM (series often up to 102 µM), for the others: at the top dose activity, negative = inhibition, hits mostly inhibitors | 8.8% of 350,000 active; note: potency is the fitted concentration of half-maximal effect; % is set by controls: 0 for no effect and ±100 for the full control effect; nearly all actives have a fitted effect of over 75% in size
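Using a bead-based AlphaScreen, monomethylated H3K9 product from 2 h room-temperature reactions (G9a 20 nM, peptide 500 nM, SAM 20 uM) was detected with 0.5 ug/mL rabbit anti-H3K9me1 antibody.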
The depositor's hits bear a star; ? = inconclusive; / = no result shown; [ ] = remark or other dose. In the library only some 10% were active in any assay of this set; here they are far more common. Unless noted, calls come from the whole dose curve; as a rule, active = well fitted inhibition curve with a large enough effect; inconclusive = small, poorly fitted or top-dose-only effect; inactive = no such curve, though single readings can be large or run the other way.

SMILES | CtBP-E1A blk | JMJD2A Tudor inh | HP1b chromo inh | Six1-Eya2 inh | BAZ2B inh | G9a inh
COc1ccc(/C=C2\SC(=S)N(CC(=O)OCC(=O)Nc3cc(Cl)cc(Cl)c3)C2=O)cc1 | / | ? | -4% | -25 | -38% | 32µM*
CCOC(=O)N1CCC(NC(=O)c2ccccc2C(=O)O)CC1 | -20 | -5% | 16% | -3 | -22% | 9%
CCN1CCc2c(sc(NC(=O)c3ccc(C(=O)c4ccccc4)cc3)c2C(N)=O)C1 | -12 | ? | 8% | -11 | 40µM* | 71µM*
O=C(O)/C=C/C(=O)Nc1c(F)cccc1F | 6 | -6% | 60% | 2 | 0% | 50µM*
CC(C)c1ccc(C(N)=S)cc1 | / | -9% | -6% | -8 | ? | 50µM*
CC(=O)Nc1ccc(S(=O)(=O)NNC(=O)c2ccc3c(c2)OCO3)cc1 | 4 | 11µM* | 24% | 9 | 16% | 76%[12.7 µM]
COc1ccc(Nc2nc3c(C)cccn3c(=O)c2C=O)cc1 | -3 | -1% | 20% | 1 | 2% | 73%
COc1ccc(Cc2nnc(NS(=O)(=O)c3ccc(Cl)cc3)s2)cc1OC | -3 | -17% | -8% | 0 | ? | 32µM*
CCOC(=O)C1(C)CCCN1C(=O)c1ccc2ccccc2c1 (stereo not drawn) | 6 | / | / | 4 | / | /
NC(=O)c1ccc(NC(=O)COC(=O)c2cc3c(s2)CCC3)cc1 | -20 | ? | ? | -14 | / | /
NN1C(=O)NC(c2ccccc2)(c2ccccc2)C1=O | -16 | 25µM* | 29% | 0 | -5% | 8%[59 µM]
CCCCn1c(N)c(N(CCOC)C(=O)C2CCN(C(=O)c3ccc(Cl)cc3)CC2)c(=O)[nH]c1=O | -9 | -3% | 35% | 10 | -6% | 56µM*
CCCC(c1nnnn1Cc1cccs1)N1CCN(c2ccc(OC)cc2)CC1 (stereo not drawn) | -30 | ? | ? | ? | 45µM* | 18µM*
O=C(CNS(=O)(=O)c1ccc([N+](=O)[O-])cc1)N/N=C\c1ccc(O)cc1 | / | -16% | 25% | 1 | 3% | -8%
Cc1ccc(Oc2coc3cc(OC(=O)c4cccs4)ccc3c2=O)cc1 | -5 | -4% | 28% | -19 | -6% | 14%[59 µM]
N#C/C(C(N)=O)=C1/SC=C(c2ccccc2)N1c1ccccc1 | -4 | -6% | 15% | 1 | -10% | ?
O=C(CNCC1CCCCC1)Nc1ccccc1N1CCCCC1 | 4 | -76%[57.1 µM] | -25% | 3 | ? | ?
COc1ccc(N(CC(=O)NCc2ccco2)S(=O)(=O)c2ccc(C)cc2)cc1OC | 17 | -19% | 13% | 6 | 4% | 20%
COc1cc2c(cc1OC)/C(=C/C(=O)OCc1ccccc1)OC2 | -25 | / | / | -11 | / | /
COC(=O)C1=C(C(=O)OC)C(c2ccccc2O)c2sc(=O)[nH]c2S1 (stereo not drawn) | -4 | -15% | 10% | 8 | ? | 10µM*
CN1CCN(Cc2nc3ccccc3c(=O)n2Cc2nc(-c3ccc4ccccc4c3)cs2)CC1 | -15 | ? | ? | -11 | ? | ?
COc1ccc(OC)c(NC(=O)c2cnn(-c3ccc(C)cc3)c2C2CCNCC2)c1 | / | 79µM* | -3% | / | ? | ?
CCCNC(=O)CN1C(=O)NC(Cc2c[nH]c3ccccc23)C1=O (stereo not drawn) | 8 | 50µM* | 3% | -6 | 14% | 2%
CNC(=O)c1ccc(NC(=O)CCNC(=O)Nc2ccccc2)cc1 | 6 | -1% | 38% | -1 | -2% | 45µM*
COc1cc(OC)c2c(c1C(CCN1CCN(c3ccccc3)CC1)c1ccc(N(C)C)cc1)OC(=O)CC2c1ccc(N(C)C)cc1 (stereo not drawn) | / | 13µM* | ? | / | / | /
SMILES | CtBP-E1A blk | JMJD2A Tudor inh | HP1b chromo inh | Six1-Eya2 inh | BAZ2B inh | G9a inh
COc1ccc(/C=N/n2c(=S)n(C)c3ccccc32)cc1OC | -18 | ? | -3% | -20 | ? | ?
Cc1nc(CSc2nnc(C)s2)cs1 | 1 | -2% | 59% | 30 | -10% | 45µM*
CCOC(=O)c1sc2nc(CSc3nc4ccccc4n3CC)[nH]c(=O)c2c1C | 7 | -15% | 23% | -2 | 6% | 13%[59 µM]
O=C(Nc1ccc(N2CCOCC2)cc1)C1CCN(C(=O)OCc2ccccc2)CC1 | -12 | -16% | 5% | -13 | -2% | 40µM*
CS(=O)(=O)N1CCC(C(=O)Nc2ccc(Cl)c(Cl)c2)CC1 | 5 | -23% | -9% | 5 | -11% | 10%
N#Cc1c(-n2cccc2/C=N/O)sc2c1CCCC2 | -15 | 45µM* | ? | -25 | 45µM* | ?
COc1ccccc1N1CCN(S(=O)(=O)c2cc(-c3cc(C)no3)ccc2C)CC1 | / | -14% | 39% | / | 0% | 3%[59 µM]
N#Cc1c(-c2ccncc2)c2c([nH]c1=S)CCCC2 | 5 | 2.2µM* | -30% | 2 | ? | 2.2µM*
Cc1cc(N2CCOCC2)nc2ccc(NC(=S)N3CCCCC3C)cc12 (stereo not drawn) | -25 | ? | -2% | -26 | / | 45µM*
O=C(Nc1cccc(Cl)c1N1CCCC1)c1ccc([N+](=O)[O-])o1 | -12 | ? | -25% | -19 | ? | 10µM*
O=[N+]([O-])c1cccnc1N1CCN(c2ccccc2F)CC1 | -24 | 50µM* | ? | ? | ? | ?
Oc1cc2c(cc1C(c1ccc(Cl)c(Cl)c1)N1CCCC1)OCO2 (stereo not drawn) | -23 | 10µM* | 20µM* | -24 | 35µM* | 1.4µM*
Cc1nc(SCC(=O)O)c(C#N)c2c1CCCC2 | / | ? | 12% | -1 | 79µM* | 50µM*
O=C(Cc1ccccc1)Nc1nnc2n1CCS2 | / | 50µM* | 12%[57 µM] | / | 79µM* | 10µM*
Cc1oc(/N=C/c2ccc(Cl)cc2Cl)c(C#N)c1C | 5 | -14% | 22% | -3 | -3% | 45µM*
O=C(NC1(C(F)(F)F)Oc2ccccc2O1)N1CCCC1 | 4 | ? | 48% | -1 | -6% | 6.3µM*
CCOCC(=O)Nc1nnc(C2CCCCC2)s1 | -3 | -15% | -27% | 0 | 7% | ?
CC(C)(C)C(=O)Nc1nnc2n1CCS2 | / | -10% | 15%[57 µM] | / | -1% | -50%[59 µM]
Cc1cccc(NC(=O)CCC(=O)N/N=C/c2ccc(O)cc2O)c1 | -84* | -22% | 21% | ? | 5% | 8%
O=C1C(Cl)=C(N2CCOCC2)C(=O)N1c1cccc(C(F)(F)F)c1 | 1 | -12% | 72% | -8 | 8% | 79µM*
Cc1cc(C)cc(OCC(=O)N(Cc2ccc(Cl)cc2)CC2CCCO2)c1 (stereo not drawn) | / | 51% | 96% | / | 42% | 4%[59 µM]
